These results are taken from PubChem BioAssay (NCATS).

The target of assay [1] is Atrial natriuretic peptide receptor 2 (Homo sapiens) (UniProt P20594). Nature of the assay: Natriuretic polypeptide receptor (hNpr2) antagonism - Pilot subtype selectivity assay (AID 1347050; calls by dose curve). A digest of the protocol: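 Luminescence from a genetically encoded cGMP luciferase biosensor in hNpr2-expressing HEK293 cells is read before and 20 min after adding 1 nM hNppC. Test compounds, in interplate 1:5 titrations, are added 30-50 min ahead of the agonist.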

A short description of assay [2]: NS1 protein of Zika virus - qHTS assay to identify small molecule inhibitors in human HEK 293 cells (AID 1347053). Note: nearly all actives have a fitted effect of over 55% in size. Note: potency is the fitted concentration of half-maximal effect. In a few lines: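 TR-FRET signal from two anti-ZIKV NS1 antibodies quantified NS1 in HEK 293 cells 24 h after MR766 infection at MOI = 0.5; compounds were added 1 h before virus. Uninfected cells and infected cells defined the NS1 normalization range.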
(In general: In qHTS, concentration-response curves come from the screen itself.)

Assay [3] addresses Parathyroid hormone/parathyroid hormone-related peptide receptor (Homo sapiens) (UniProt Q03431). Nature of the assay: qHTS for PTHR1 Agonists: Optimization Screen against the NCGC LOPAC library (AID 1347079).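 Note: GloSensor cAMP luminescence in HEK-293 GP2 cells expressing human PTHR1 with IBMX.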 In a few lines:
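Signal increase flags agonism. GP2 cells, derived from HEK-293, express human PTHR1 and a GloSensor cAMP construct.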

Assay [4] can be described thus: qHTS of pediatric cancer cell lines to identify multiple opportunities for drug repurposing: Primary screen for DAOY cells (AID 1347090). Note: series mostly up to about 46 µM; nearly all actives have a fitted effect of over 55% in size. A digest of the protocol: (§1)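 Viability measured as metabolically active cells via CellTiter-Glo luminescence following 48 hours of compound exposure, 11-point dilutions in confirmatory testing. 500-1,000 cells/well plated 5 hours before dosing; controls were DMSO and 2.3 µM bortezomib.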

Assay [5] is described as follows: qHTS of pediatric cancer cell lines to identify multiple opportunities for drug repurposing: Primary screen for SK-N-MC cells (AID 1347093). Note: potency is the fitted concentration of half-maximal effect. In a few lines: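 Metabolically active cells were quantified by ATP-dependent luminescence (CellTiter-Glo, 15 min at room temperature) following 48 h treatment. Cells had been plated at 500-1,000 per well and settled for 5 h beforehand.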

The nature of assay [6]: qHTS of pediatric cancer cell lines to identify multiple opportunities for drug repurposing: Primary screen for Saos-2 cells (AID 1347097). Note: nearly all actives have a fitted effect of over 40% in size. Note: potency is the fitted concentration of half-maximal effect. A digest of the protocol:
(§2)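 Phenotypic viability qHTS, 48 h compound exposure, CellTiter-Glo luminescence read-out; multi-concentration dosing so that potency and efficacy derive directly from the primary screen's curves.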

Assay [7] in a line: qHTS of pediatric cancer cell lines to identify multiple opportunities for drug repurposing: Primary screen for SK-N-SH cells (AID 1347098). Note: nearly all actives have a fitted effect of over 65% in size. Note: potency is the fitted concentration of half-maximal effect. In a few lines:
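Cells (500-1,000/well) rested 5 h, then received compounds for 48 h; metabolically active cells were measured by CellTiter-Glo luminescence. Final concentrations spanned up to 46 µM (MIPE, 11-point) or 0.59 nM-46 µM (NPC, 8-point) in primary screens, 11-point in follow-ups.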

Assay [8] in a line: qHTS of pediatric cancer cell lines to identify multiple opportunities for drug repurposing: Primary screen for TC32 cells (AID 1347089). Note: nearly all actives have a fitted effect of over 60% in size. Note: potency is the fitted concentration of half-maximal effect. A digest of the protocol:
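A viability screen of TC32 cells was run over 48 h, with primary MIPE doses spanning 0.78 nM–46 µM and NPC doses 0.59 nM–46 µM. ATP luminescence (CellTiter-Glo) served as the read-out.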

Assay [9] in a line: qHTS of pediatric cancer cell lines to identify multiple opportunities for drug repurposing: Primary screen for SJ-GBM2 cells (AID 1347091). Note: potency is the fitted concentration of half-maximal effect. A digest of the protocol: as §1
Assay [10] is described as follows: qHTS of pediatric cancer cell lines to identify multiple opportunities for drug repurposing: Primary screen for BT-37 cells (AID 1347094). Note: potency is the fitted concentration of half-maximal effect. In a few lines: as §2
Assay [11] can be described thus: qHTS of pediatric cancer cell lines to identify multiple opportunities for drug repurposing: Primary screen for U-2 OS cells (AID 1347096). Note: nearly all actives have a fitted effect of over 50% in size. A digest of the protocol:
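Viability after 48 h compound treatment at 37C, 500-1,000 cells/well, read as ATP luminescence with CellTiter-Glo. Primary screens used 11-point (MIPE, 0.78 nM-46 µM) or 8-point (NPC, 0.59 nM-46 µM) final concentrations; follow-up screens used 11-point dilutions.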

Assay [12] is described as follows: qHTS of pediatric cancer cell lines to identify multiple opportunities for drug repurposing: Primary screen for A673 cells (AID 1347092). Note: nearly all actives have a fitted effect of over 45% in size. Note: potency is the fitted concentration of half-maximal effect. A digest of the protocol: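 Titration-based qHTS on A673 cells: MIPE compounds spanned 11 points (0.78 nM to 46 µM final), NPC compounds 8 points (0.59 nM to 46 µM final). Viability after 48 h was measured by ATP luminescence.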

Assay [13] can be described thus: qHTS of pediatric cancer cell lines to identify multiple opportunities for drug repurposing: Primary screen for NB-EBc1 cells (AID 1347095). Note: potency is the fitted concentration of half-maximal effect. In a few lines: as §2
Assay [14] is described as follows: P-glycoprotein substrates identified in KB-8-5-11 adenocarcinoma cell line, qHTS therapeutic library screen (AID 1346987). Note: nearly all actives have a fitted effect of over 65% in size. Note: potency is the fitted concentration of half-maximal effect. In a few lines:
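Human cervical adenocarcinoma KB-8-5-11 cells, selected in colchicine to over-express P-gp and assayed without it, were exposed for 72 h to titrated compounds. An ATP-based luminescent viability signal gave AC50.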

A short description of assay [15]: qHTS of pediatric cancer cell lines to identify multiple opportunities for drug repurposing: Primary screen for NB1643 cells (AID 1347099). Note: nearly all actives have a fitted effect of over 50% in size. A digest of the protocol: as §2
Assay [16] concerns the target T1, Tyrosine-protein phosphatase non-receptor type substrate 1 (Homo sapiens) + Leukocyte surface antigen CD47 (Homo sapiens) (UniProt P78324+Q08722). Briefly: CD47-SIRPalpha protein protein interaction - LANCE assay qHTS validation (AID 1347057; active = well fitted curve in the direction sought with a large enough effect in the signal ratio, with a control signal flat, not every such curve was filed as active; the % refers to the signal ratio; note: series mostly up to about 38 µM). A digest of the protocol: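 Inhibition of soluble CD47/SIRPalpha ectodomain association by titrated compounds, measured as 665/615 nm time-resolved FRET ratio after sequential 30 min room-temperature incubations.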

The target in assay [17] is T1, Tyrosine-protein phosphatase non-receptor type substrate 1 (Homo sapiens) + Leukocyte surface antigen CD47 (Homo sapiens). Nature of the assay: CD47-SIRPalpha protein protein interaction - HTRF assay qHTS validation (AID 1347058; active = well fitted curve in the direction sought with a large enough effect in the signal ratio, not every such curve was filed as active; the % refers to the signal ratio; note: series mostly up to about 38 µM). In a few lines:
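Soluble extracellular domains (6His-CD47, Avi-tag-biotinylated SIRPalpha) in PBS pH 7.4 with 0.05% IGEPAL CA-630. Compounds were preincubated 30 min at RT with CD47 and anti-His-Eu, then SIRPalpha and SAV-XL665 were added. TR-FRET 665/615 ratio.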
(Time-resolved FRET reads energy transfer from a long-lived donor to a nearby acceptor.)

Assay [18] shares this target. Nature of the assay: CD47-SIRPalpha protein protein interaction - Alpha assay qHTS validation (AID 1347059).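 Note: bead proximity luminescence from CD47 binding SIRPalpha after compound preincubation with SIRPalpha.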 A digest of the protocol:
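SIRPalpha-biotin 25 nM + cpd, 30 min RT, dark; add CD47-His 12.5 nM, 30 min; add Ni-NTA/SAV beads 10 ug/mL, 30 min; AlphaScreen. Buffer PBS pH 7.4 + 0.05% IGEPAL CA-630. Non-biotinylated SIRPalpha as control inhibitor.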

Records with an inconclusive call do not appear. Activity calls are given as the source filed them. Unless noted, calls come from the whole dose curve; as a rule, active = well fitted curve in the direction sought with a large enough effect; inconclusive = small, poorly fitted or top-dose-only effect, or another doubt; inactive = no such curve, though single readings can be large; an effect the other way counts as inactive or inconclusive.

T1 sequence (P78324 whole entry, looked up, the tested form may be a part): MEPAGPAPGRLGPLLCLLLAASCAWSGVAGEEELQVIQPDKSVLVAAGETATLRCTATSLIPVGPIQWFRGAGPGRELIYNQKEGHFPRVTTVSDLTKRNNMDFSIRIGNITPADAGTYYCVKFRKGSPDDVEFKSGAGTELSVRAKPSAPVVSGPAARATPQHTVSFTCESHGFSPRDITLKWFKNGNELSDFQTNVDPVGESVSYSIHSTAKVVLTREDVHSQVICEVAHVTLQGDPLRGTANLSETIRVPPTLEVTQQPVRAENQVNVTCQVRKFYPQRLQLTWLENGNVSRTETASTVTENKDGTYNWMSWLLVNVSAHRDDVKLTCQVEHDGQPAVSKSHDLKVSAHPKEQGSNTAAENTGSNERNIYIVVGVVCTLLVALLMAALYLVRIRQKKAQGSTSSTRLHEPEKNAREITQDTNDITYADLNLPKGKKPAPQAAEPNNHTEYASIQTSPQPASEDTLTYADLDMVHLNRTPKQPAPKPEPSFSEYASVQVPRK
T1 sequence (Q08722 whole entry, looked up, the tested form may be a part): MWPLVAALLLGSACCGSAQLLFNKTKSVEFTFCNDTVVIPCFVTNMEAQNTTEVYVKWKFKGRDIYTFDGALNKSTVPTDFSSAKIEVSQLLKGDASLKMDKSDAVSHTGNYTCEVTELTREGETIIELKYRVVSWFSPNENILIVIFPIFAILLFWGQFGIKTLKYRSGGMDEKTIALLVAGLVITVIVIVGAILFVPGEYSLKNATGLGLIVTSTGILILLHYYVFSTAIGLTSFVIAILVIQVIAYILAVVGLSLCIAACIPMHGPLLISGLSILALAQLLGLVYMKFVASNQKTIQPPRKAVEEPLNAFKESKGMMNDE
Chain of Atrial natriuretic peptide receptor 2 (Homo sapiens) (P20594 whole entry, looked up): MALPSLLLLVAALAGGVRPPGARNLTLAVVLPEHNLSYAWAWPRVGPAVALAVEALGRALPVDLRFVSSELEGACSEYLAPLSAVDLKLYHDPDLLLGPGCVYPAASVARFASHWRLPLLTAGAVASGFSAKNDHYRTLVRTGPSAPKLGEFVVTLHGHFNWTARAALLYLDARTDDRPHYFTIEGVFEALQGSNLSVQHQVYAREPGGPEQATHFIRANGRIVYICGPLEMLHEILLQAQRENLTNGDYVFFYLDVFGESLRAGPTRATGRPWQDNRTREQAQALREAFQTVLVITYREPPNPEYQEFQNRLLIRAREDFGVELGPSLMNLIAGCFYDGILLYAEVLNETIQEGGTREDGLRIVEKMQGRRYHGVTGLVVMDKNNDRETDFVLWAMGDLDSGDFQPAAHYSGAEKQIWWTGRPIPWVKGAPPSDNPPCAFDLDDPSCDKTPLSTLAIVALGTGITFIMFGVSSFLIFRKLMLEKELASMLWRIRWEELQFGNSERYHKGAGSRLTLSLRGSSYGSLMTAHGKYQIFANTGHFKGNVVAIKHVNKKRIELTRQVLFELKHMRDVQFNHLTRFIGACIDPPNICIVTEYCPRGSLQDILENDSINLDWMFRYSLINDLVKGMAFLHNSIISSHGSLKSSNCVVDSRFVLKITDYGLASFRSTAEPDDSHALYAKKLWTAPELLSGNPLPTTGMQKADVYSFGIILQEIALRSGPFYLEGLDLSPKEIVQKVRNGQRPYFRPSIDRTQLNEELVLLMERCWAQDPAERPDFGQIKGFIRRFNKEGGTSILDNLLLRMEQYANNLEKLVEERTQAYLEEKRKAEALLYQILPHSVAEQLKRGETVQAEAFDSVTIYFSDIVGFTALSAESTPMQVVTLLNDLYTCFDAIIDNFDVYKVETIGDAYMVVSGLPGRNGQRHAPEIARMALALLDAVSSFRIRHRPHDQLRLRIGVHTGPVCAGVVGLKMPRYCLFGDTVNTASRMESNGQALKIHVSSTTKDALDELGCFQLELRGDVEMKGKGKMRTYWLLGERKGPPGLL
Chain of Parathyroid hormone/parathyroid hormone-related peptide receptor (Homo sapiens) (Q03431 whole entry, looked up): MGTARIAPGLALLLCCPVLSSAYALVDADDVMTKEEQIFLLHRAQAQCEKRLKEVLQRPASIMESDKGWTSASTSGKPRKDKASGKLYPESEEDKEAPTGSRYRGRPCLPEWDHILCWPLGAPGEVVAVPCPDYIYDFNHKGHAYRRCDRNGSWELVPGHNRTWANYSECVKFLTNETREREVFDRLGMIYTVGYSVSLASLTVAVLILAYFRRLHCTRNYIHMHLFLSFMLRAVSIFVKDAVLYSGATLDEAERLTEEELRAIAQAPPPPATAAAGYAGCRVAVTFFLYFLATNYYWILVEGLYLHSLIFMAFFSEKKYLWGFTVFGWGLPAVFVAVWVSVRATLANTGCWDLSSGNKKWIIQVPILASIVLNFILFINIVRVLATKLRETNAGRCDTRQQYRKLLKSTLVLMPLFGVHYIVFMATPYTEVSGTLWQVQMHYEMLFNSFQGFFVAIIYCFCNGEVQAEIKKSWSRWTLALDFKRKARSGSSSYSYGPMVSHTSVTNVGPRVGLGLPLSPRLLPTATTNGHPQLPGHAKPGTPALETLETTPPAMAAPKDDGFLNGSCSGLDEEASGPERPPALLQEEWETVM

With `CC/C(=C(\c1ccccc1)c1ccc(OCCN(C)C)cc1)c1ccccc1`, the molecule was classed as inactive in assay [1] and in assay [3]. The Potency entry in assay [2] and in assay [4] was “inactive” each time. Moreover, the Potency in assay [5] was 16.8 µM (active); in assay [6], 21.1 µM (active); in assay [7] it was 24.4 µM (active).
Turning to `Cc1c[nH]c(C=C2C(=O)Nc3ccccc32)c1CCC(=O)O`, the Potency entry in [2], in [8], in [4], in assay [5], in [10] and in assay [11] was “inactive” each time. Further, the values for the Potency in assay [9] and in [7] were 18.7 µM (active) and 24.1 µM (active), respectively.
Consider `CC(=NNC(=S)N1CCC1)c1ccccn1`, for which the Potency in assay [2] is 16.6 µM (active); in assay [8], 0.0415 µM (active); in assay [9], 0.0209 µM (active); in [12], 0.0037 µM (active); in assay [5] it was 0.0013 µM (active); in [10], 0.0054 µM (active). In [13], the Potency was 0.0166 µM (active). Besides, the Potency result in [11] and in assay [6] was “inactive” throughout.
Consider `NC1CCC(Nc2nc(Nc3ccc(C(=O)N4CCCCC4)cc3)c3ncn(-c4cccc(F)c4)c3n2)CC1` (stereo not drawn), for which the Potency result in assay [2], in [8], in assay [9], in [12], in [5] and in [10] was “inactive” in each case. Further, the Potency entry in assay [13], in [11], in assay [6] and in [7] was “inactive” in each case.
With `O=C(O)c1ccc(-c2cc3cccnc3c(-c3ccc4nonc4c3)n2)cc1`, the Potency in [2] is 23.5 µM (active); in [12], 18.7 µM (active); in assay [5], 3.32 µM (active); in [10], 24.3 µM (active). For the same molecule, the Potency entry in [8], in assay [4] and in assay [11] was “inactive” throughout.
Consider `COCCCCC(=NOCCN)c1ccc(C(F)(F)F)cc1`, for which the Potency is 20.9 µM (active) in assay [14], 23.5 µM (active) in assay [12], 10.5 µM (active) in assay [5] and 24.1 µM (active) in assay [7]. Besides, the Potency entry in [8], in [10], in assay [13], in assay [11] and in assay [15] was “inactive” each time.
For the molecule `O=C(NCc1ccccc1)c1csc(Nc2ccncn2)n1`, the Potency result in [14] and in [8] was “inactive” throughout. Also, the Potency in assay [12] is 23.5 µM (active); in [5] it was 20.9 µM (active); in assay [10] it was 17.2 µM (active); in assay [13] it was 14.8 µM (active); in assay [6], 11.8 µM (active).
In the case of `Cc1c(NC(=O)c2ccc(C(C)(C)C)cc2)cccc1-c1cn(C)c(=O)c(Nc2ccc(C(=O)N3CCOCC3)cc2)n1`, the Potency entry in [14] and in assay [8] was “inactive” in each case. The Potency was 9.35 µM (active) in [12], 18.7 µM (active) in [5], 18.7 µM (active) in [13] and 18.7 µM (active) in [6].
Turning to `CC(=O)O[C@]1(C(C)=O)CC[C@H]2[C@@H]3C=C(Cl)C4=CC(=O)[C@@H]5C[C@@H]5[C@]4(C)[C@H]3CC[C@@]21C`, the call in assay [1], in [16], in assay [17], in assay [18] and in assay [3] was inactive. In addition, the Potency entry in [2], in [8], in assay [13] and in assay [11] was “inactive” each time. In addition, the Potency in assay [6] was 26.6 µM (active).
As to `CC[C@@]1(O)C[C@H](O[C@H]2C[C@H](N(C)C)[C@H](O[C@H]3C[C@H](O)[C@H](O[C@H]4CCC(=O)[C@H](C)O4)[C@H](C)O3)[C@H](C)O2)c2c(cc3c(c2O)C(=O)c2c(O)cccc2C3=O)[C@@H]1C(=O)OC`, the Potency result in [2] was “inactive”. Also, the Potency in assay [9] is 0.372 µM (active); in [12], 4.69 µM (active); in assay [5], 18.7 µM (active); in assay [10] it was 0.385 µM (active); in [13] it was 0.526 µM (active); in [6] it was 16.6 µM (active).
As to `Cc1cccc(Nc2nc(-c3ccncc3)cs2)c1`, the Potency entry in assay [8], in assay [5], in assay [11], in assay [6] and in assay [7] was “inactive” each time. Further, the Potency in assay [9] was 16.6 µM (active).
As to `NC(=O)c1ccc2nc(-c3ccc(Oc4ccc(Cl)cc4)cc3)[nH]c2c1`, the Potency entry in assay [2], in assay [9], in [13], in [11], in assay [6] and in [7] was “inactive” in each case. In addition, in [15], the Potency result is “inactive”.
